Source: PubChem BioAssay (NCI)
Compounds without any hit were thinned out: in the full panel of roughly 79,000, 15% have a hit. Unmarked numbers belong to inactive results. Active and inactive are the calls of the source. No stated cut-off is given here; in the data, active means growth inhibition above about 70%; inactive means the rest.

Columns and labels:
[1] = NCI Yeast Anticancer Drug Screen. Data for the rad50 strain (AID 155);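 further: 0% = growth of vehicle-only cultures of the same strain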; details: S. cerevisiae rad50 strain growth inhibition; at 50.0 µM; active compounds read high
Method in brief: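 Cells are treated with compound, grown, and their growth is then scored against vehicle-only cultures of the same repair-deficient yeast strain.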

[2] = NCI Yeast Anticancer Drug Screen. Data for the mec2-1 strain (AID 157); details: S. cerevisiae mec2-1 strain, at 50.0 µM, active compounds read high
Method in brief: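 mec2-1 yeast strain, carrying an alteration in DNA damage repair or cell cycle control, was exposed to compounds; growth inhibition was measured relative to vehicle-treated controls.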

[3] = NCI Yeast Anticancer Drug Screen. Data for the sgs1 mgt1 strain (AID 161);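 further: 0% = growth of cultures given vehicle only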; details: S. cerevisiae sgs1 mgt1 strain, at 50.0 µM, active compounds read high
Method in brief: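 Percent growth inhibition was derived by comparing compound-exposed mutant yeast with vehicle-exposed cultures. The strain carries alterations in DNA damage repair.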

[4] = NCI Yeast Anticancer Drug Screen. Data for the cln2 rad14 strain (AID 165);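 further: 0% = growth equal to vehicle treated cultures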; details: S. cerevisiae cln2 rad14 strain, at 50.0 µM, active compounds read high
Method in brief: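 Yeast carrying cln2 and rad14 alterations (cell cycle control and DNA damage repair) were exposed to compounds. Growth inhibition was measured against vehicle-treated controls.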

[5] = NCI Yeast Anticancer Drug Screen. Data for the bub3 strain (AID 167); details: S. cerevisiae bub3 mutant strain, at 50.0 µM, active compounds read high
Method in brief: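 Part of a panel of yeast mutants defective in DNA damage repair or cell cycle regulation. Each strain is grown with compound, and inhibition is calculated relative to solvent-treated cultures.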

[6] = NCI Yeast Anticancer Drug Screen. Data for the mlh1 rad18 strain (AID 175); details: S. cerevisiae mlh1 rad18 strain growth inhibition; at 50.0 µM; active compounds read high
Method in brief: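 Growth inhibition of the yeast strain was measured after compound exposure and expressed relative to vehicle-treated controls. The strain carries defined defects in DNA damage repair.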

SMILES | growth inhibition [1] | growth inhibition [2] | growth inhibition [3] | growth inhibition [4] | growth inhibition [5] | growth inhibition [6]
Nc1nnc(Sc2n[nH]c(=O)[nH]c2=O)s1 | -8.8% | -2.6% | -14.3% | -0.2% | -4.9% | -8.05%
O=P(CCC(F)(F)C(F)(F)C(F)(F)C(F)(F)C(F)(F)C(F)(F)C(F)(F)F)(N1CC1)N1CC1 | 25.4% | -1.9% | 8.15% | -9.75% | -1.2% | 1.95%
CC(=O)NNc1nc(C)c(C(=O)/C=C/c2ccc(/C=C/C(=O)c3sc(NNC(C)=O)nc3C)cc2)s1 | -29.6% | -3.4% | -37.6% | 6.25% | -13.2% | -35.1%
COc1cc(O)c2c(=O)c(OC)c(-c3ccc4c(c3)OCO4)oc2c1 | 4.6% | 6.2% | -9.85% | 2.35% | -24.2% | -44.4%
COC(=O)c1nnn(-c2cccc(Cl)c2)c1C(=O)c1ccc(Cl)c(Cl)c1 | -6.55% | 5.55% | 7.5% | -5.25% | -8.9% | 11.8%
CNC(=O)OCc1c(COC(=O)NC)c(C)n(-c2ccc(F)cc2)c1C | 30.1% | 14.8% | 4.55% | 0.5% | 50.3% | -12.2%
COc1cc(OC)c(NC(N)=O)cc1Cl | 2.3% | -35% | 3.55% | 9.75% | 5.75% | -15.8%
C/C(=N/C(=O)NN)c1ccc(Cl)cc1 | 34.2% | -7.9% | 42.9% | 2.35% | 37.2% | 31.9%
OC1CCC2OC12 (stereo not given) | 7.3% | 0.55% | 18.2% | 0.4% | -1.3% | 2%
CC(C)/C(Cl)=N\OC(NC(=O)P(=O)(c1ccccc1)c1ccccc1)(C(F)(F)F)C(F)(F)F | 58.5% | 52.2% | 50.8% | 65.5% | 52.4% | 60.9%
N#COc1ccc(-c2ccccc2)cc1 | -38.5% | -8.35% | -12.2% | -15.2% | -9.25% | 0.8%
O=c1oc2ccccc2c(O)c1C=NC(=S)c1ccncc1 | -30.6% | -38.4% | -27.9% | 24.9% | -11.3% | -25.5%
O=C(O)c1cnc2cc3c(cc2c1Nc1cccc(Cl)c1)OCO3 | -2.25% | -4.05% | 4.45% | -27.5% | -8.6% | -12.6%
O=C1CSC(c2cccc(Cl)c2)N1c1ccc(-n2c(-c3ccccc3)nc3ccccc3c2=O)cc1 (stereo not given) | -4.3% | 9.65% | 8.9% | -15.9% | 9.2% | -6.8%
O=C1C2C3CCC(O3)C2C(=O)N1c1ccccn1 (stereo not given) | -26.3% | -11.6% | -4.85% | -25.1% | 2.25% | 0.2%
CCCCCCC(=O)/C=C/c1ccc(OCc2ccccc2)c(OCc2ccccc2)c1 | 33.9% | -2.6% | 18.5% | 23.9% | -2.15% | 16.1%
Cc1ccc(CCOS(=O)(=O)c2ccc(C)cc2)cc1 | 13.5% | -26.5% | -1.3% | 10.2% | 28% | 10.7%
CC(C)COS(=O)(=O)O | 19.2% | 6.65% | 20% | 24.9% | 15.2% | 27.1%
O=C(c1ccc(Cl)cc1)C(Br)C(C[N+](=O)[O-])c1ccccc1 (stereo not given) | 99.3% (active) | 99% (active) | 99.5% (active) | 97.2% (active) | 99.1% (active) | 99.2% (active)
CCN(CC)CCOC(=O)c1c2nc3c(C(=O)OCCN(CC)CC)ccc(C)c3oc-2c(C)c(=O)c1N | 79.5% (active) | 35.9% | 42.1% | -5.2% | 61.9% | 36.3%

SMILES | growth inhibition [1] | growth inhibition [2] | growth inhibition [3] | growth inhibition [4] | growth inhibition [5] | growth inhibition [6]
CN(C)CCC(=O)c1cccc(O)c1 | -27.9% | -19% | -6.4% | -37.6% | -9.45% | -10.2%
O=[N+]([O-])c1ccc(OCCO)c([N+](=O)[O-])c1 | 6.75% | -5.85% | -22.4% | -11.5% | -0.15% | 10%
CCOC(CNCc1ccc(OC)cc1)OCC | -0.25% | -3.1% | 4% | -2.05% | 22.4% | 7.6%
CC(=O)[C@@]1(O)CC[C@H]2[C@@H]3C[C@H](C)C4=CC(=O)C=C[C@]4(C)[C@@]3(F)[C@@H](O)C[C@@]21C | -24.1% | 9.65% | -11.1% | -33% | -4.5% | -22.1%
Cc1ccc2cccnc2c1 | 21.9% | -4.6% | -0.95% | 11.2% | 2.85% | 5%
CC(C)(C)C(=O)N1C(C(=O)O)Cc2ccccc2[C@@H]1Cc1ccccc1 (stereo not given in full) | -6.9% | -7.25% | -16.1% | 22.5% | -11.1% | -29.5%
CC(=O)OCC1OC2OC(C)(C)OC2C2OC(C)(C)OC12 (stereo not given) | -13.5% | 5.35% | 19.2% | -4.65% | -7.65% | -12.8%
CCCCCCCCCCCCCCCCSc1ccc(S(=O)(=O)N(C)C)cc1N | -16.3% | -36.8% | 3.15% | 10% | 0.75% | 11.9%
Nc1nc(I)nc2c1ncn2C1OC(COS(N)(=O)=O)C(O)C1O (stereo not given) | 67% | 67.5% | 40.9% | 63.6% | 43.9% | 78.3% (active)
O=C(c1ccccc1Cl)N1CCN(c2ccccc2)CC1 | 12.9% | -3.4% | 0% | -28.5% | 9.55% | -6.85%
CCOC(=O)c1ccc(NC(=O)Nc2cc(C(F)(F)F)ccc2Cl)cc1 | 89.2% (active) | 28.3% | 92.9% (active) | 92.2% (active) | 86.7% (active) | 94% (active)
CC(=O)C1=C(O)C(CSCc2ccccc2)NC1=O (stereo not given) | 10.8% | 0.65% | 5.95% | -2.9% | 15.1% | 15.2%
O=C1OC(C(Cl)(Cl)Cl)Nc2ccccc21 (stereo not given) | 13.8% | -19.8% | 9.35% | 15.6% | 19.4% | 12.9%
CN(C)CSC(=S)NCCNC(=S)SCN(C)C | 1.6% | -19.6% | 24.8% | 5.95% | 4% | -4.1%
CCCCCCCCCCCCCCCCS(=O)(=O)N/N=C(/c1ccc(Cl)cc1)N1CCCCC1 | -18.2% | -32.1% | 3.25% | 21.2% | -10.2% | -4.85%
COc1cccc(-c2nnc(-c3cccc(OC)c3)o2)c1 | 25.4% | -12.1% | 16.6% | 1.95% | 25.5% | 0.2%
O=C(O)CC(/C=C\C(=O)C(=O)O)=C\O | -6.6% | -6.4% | -11.6% | 3.6% | 4.15% | -10.2%
O=C(c1ccc2c(c1)C(=O)OC2=O)c1ccc2c(c1)C(=O)OC2=O | -22.5% | -39.9% | -17.8% | 6.1% | -27.8% | -29.7%
CC(=O)/C(=C\I)c1ccccc1 | 87.8% (active) | 91.8% (active) | 85.4% (active) | 89.9% (active) | 89.5% (active) | 85.5% (active)
C=Cc1ccc(C[n+]2cccc(C(N)=O)c2)cc1 | -15.2% | -17% | -2.95% | -1.75% | 17.2% | -35.9%
